Bioassay records: PubChem BioAssay, The Scripps Research Institute Molecular Screening Center
Rin1 Abl inh: inhibitors of human Rin1-Abl protein interaction; TR-FRET Rin1/Abl binding, biochemical; inhibition, % at 7.35 µM; hit rate 0.4% among 360,000; in the data active = inhibition above about 5%, passing the limit was not always enough
PAFAH1B3 FP inh: inhibitors of human PAFAH1B3; recombinant PAFAH1B3, FP-rhodamine probe, fluorescence polarization; inhibition, % at 3.39 µM; hit rate 0.28% among 340,000; AID 492972;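 active = inhibition above the screen-wide average of all tested compounds plus 3 SD, cut at about 25% in these data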;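 note: 0% = enzyme with DMSO only and 100% = wells lacking PAFAH1B3 protein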
PAFAH2 FP inh: inhibitors of human PAFAH2; hit rate 0.99% among 340,000; Q99487; recombinant PAFAH2, FP-rhodamine activity probe, fluorescence polarization; AID 492956; inhibition, % at 3.39 µM;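 active = inhibition above the mean over all tested compounds plus 3 SD, cut at about 30% in these data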;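 note: inhibitors block probe labeling of enzyme so polarization drops; 0% = enzyme with DMSO and 100% = wells lacking PAFAH2 protein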
E coli Lon inh: inhibits E. coli Lon protease; purified E. coli Lon protease, fluorescence polarization; inhibition, % at 7.94 µM; hit rate 0.42% among 360,000; AID 602123; in the data active = inhibition above about 13%, passing the limit was not always enough;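 note: 0% = enzyme with probe and DMSO and 100% = no enzyme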
pPAFAH inh: pPAFAH (human) enzyme inhibition. Q13093. recombinant pPAFAH, FP-rhodamine probe fluorescence polarization. inhibition, % at 3.39 µM. hit rate 1.5% among 330,000;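 active = inhibition above the mean inhibition across the screen plus 3 SD, cut at about 25% in these data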;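 note: inhibitors block binding of the rhodamine activity-based probe so polarization drops; 0% = enzyme with DMSO and 100% = wells lacking pPAFAH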
PAFAH1B2 FP inh: PAFAH1B2 (human) inhibition; recombinant PAFAH1B2, FP-rhodamine activity probe, fluorescence polarization; inhibition, % at 3.39 µM; hit rate 1.2% among 340,000;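 active = inhibition above the mean of all tested compounds plus 3 SD, cut at about 24% in these data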;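 note: 0% = enzyme with DMSO and 100% = wells lacking PAFAH1B2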
PAFAH2 FP conf: PAFAH2 (human) inhibition, confirmed. inhibition, % at 3.39 µM. hit rate 65% among 2,300. AID 493030. recombinant PAFAH2, FP-rhodamine activity probe, fluorescence polarization. shares compounds with PAFAH2 FP inh;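 active = mean inhibition over three repeats above a set limit taken from the earlier primary screen, cut at about 30% in these data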;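 note: inhibitor blocks binding of rhodamine activity probe so polarization falls; 0% = enzyme with DMSO and 100% = wells lacking PAFAH2 protein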
* marks the source's active call; other numbers are inactive results; . = not tested or not shown. In the library only some 3.1% were active in any assay of this set; here they are far more common.

SMILES | Rin1 Abl inh | PAFAH1B3 FP inh | PAFAH2 FP inh | E coli Lon inh | pPAFAH inh | PAFAH1B2 FP inh | PAFAH2 FP conf
c1ccc(C2[C@H]3CN(CC4CCCCC4)[C@H](c4ccccc4)C34CC2(c2ccccc2)C4)cc1 (some centres not stated) | 4 | 5 | -7 | -8 | -1 | 0 | .
Cc1cccc(C)c1NC(=O)COC(=O)Cc1ccsc1 | -1 | -2 | -7 | -5 | 23 | 3 | .
O=C1OC(c2cccs2)=N/C1=C/c1ccc(-c2cccc(C(=O)O)c2)o1 | 4 | 10 | 14 | -4 | . | 4 | .
Oc1c(C=Nc2ccccc2Cl)[nH]c2ccccc12 | -3 | 9 | 7 | 9 | 0 | 8 | .
CCCc1nc2ccc(C(=O)OC)cn2c1Cc1cccc(F)c1 | -2 | . | . | -17 | . | . | .
Nc1cccc(C(=O)OCC(=O)NC2CCCc3ccccc32)c1 (configuration not stated) | 1 | 4 | 53* | 0 | 11 | -3 | 28
O=C(COC(=O)/C=C/c1cccc(Cl)c1)NC1CC1 | 0 | 1 | 31* | 0 | 2 | 1 | 19
COc1cc(NCCCCC(C)N)c2nccc(C)c2c1 (configuration not stated) | -11 | . | . | 3 | . | . | .
O=C(COC(=O)/C=C/c1cccc(Cl)c1)NC1CCCC1 | -1 | 9 | 74* | 11 | 8 | -1 | 66*
CN1C(=O)[C@H]2[C@@H](c3ccc(C(F)(F)F)cc3)N[C@]3(CCCN(Cc4cccn4C)C3=O)[C@H]2C1=O | -2 | . | . | 2 | . | . | .
O=C(c1ccc(N2CCCC2=O)cc1)N1CCN(c2ccccc2F)CC1 | -2 | 0 | 1 | 9 | 10 | -3 | .
O=C(Nc1ccccc1)c1ccccc1NS(=O)(=O)c1ccc(Cl)s1 | -5 | 3 | 71* | 1 | 7 | 20 | 75*
O=C(COC(=O)C1CC1)Nc1ccc([N+](=O)[O-])cc1C(F)(F)F | 5 | 5 | 53* | -10 | 13 | -4 | 45*
CC(CCc1ccccc1)NC(=O)COC(=O)c1cccc(N(C)C)c1 (configuration not stated) | -2 | -1 | 58* | -5 | 22 | 1 | 36*
COC(=O)c1c(NC(=S)NNC(=O)c2ccc(Cl)s2)sc(C(=O)N(C)C)c1C | 0 | 5 | 50* | 5 | 10 | 3 | 41*
O=C(COC(=O)c1cccc(S(=O)(=O)N2CCCCCC2)c1)Nc1ccccc1C(F)(F)F | -1 | 0 | 58* | -11 | 18 | 2 | 36*
O=C(NC(=S)NNC(=O)c1ccccc1O)c1cccs1 | 0 | 15 | 45* | 2 | 13 | 4 | 36*
CC[C@@H]1C=C(C(=O)O)[C@H](c2ccc(Cl)cc2)N1S(=O)(=O)c1ccc(C)cc1 | -4 | 15 | -2 | -4 | 3 | 19 | .
Cc1ccc(C)c(NC(=O)COC(=O)c2ccc3c(c2)OCCO3)c1 | -7 | 6 | 53* | -12 | 1 | 1 | 61*
CC(C)CNC(=O)COC(=O)c1ccccc1SCC(=O)NCC(C)C | -1 | 11 | 44* | -7 | 2 | 2 | 32*
O=C(Nc1ccc(Oc2ccc(NC(=O)Nc3ccccc3Cl)cc2)cc1)Nc1ccccc1Cl | 3 | 6 | 55* | 5 | 1 | 2 | 27
O=c1oc(-c2ccco2)nc2ccccc12 | 3 | 5 | 23 | -12 | -1 | -1 | .
CCCCCCCCN1C(=O)[C@H](CC(=O)N2CCOCC2)C[C@@]2(C(=O)OC)CCCCC=C12 | . | . | . | 4 | . | . | .
O=S(=O)(Nc1ccc2c(c1)OCCO2)c1c(F)cccc1F | 0 | 2 | 3 | -10 | 4 | 1 | .
CN(C)c1ccc(C(=O)OCC(=O)c2cccs2)cc1 | -3 | 3 | 71* | -10 | 3 | -1 | 76*
SMILES | Rin1 Abl inh | PAFAH1B3 FP inh | PAFAH2 FP inh | E coli Lon inh | pPAFAH inh | PAFAH1B2 FP inh | PAFAH2 FP conf
COc1ccc(C(=O)O/N=C(\N)Cc2ccc(Cl)cc2)cc1OC | -1 | 3 | 74* | 0 | 3 | 4 | 78*
Cc1ccsc1CN(C)C(=O)c1ccc(Oc2ccccc2)cc1 | 0 | 5 | 4 | -2 | 12 | 5 | .
COc1ccccc1OCCN(C#N)c1nc(N(C)C)nc(N(C)C)n1 | -2 | 0 | 6 | -2 | -1 | 5 | .
CC1CCN(C(=O)COC(=O)/C=C/c2ccc(Br)o2)CC1 | -2 | 7 | 30* | -1 | 6 | 1 | 11
O=C(O/N=C1\CCS(=O)(=O)c2sccc21)C1CC1 | 0 | 2 | 81* | 11 | 7 | -1 | 84*
O=C(COC(=O)c1n[nH]c2ccccc12)NC(=O)NC1CCCCC1 | 3 | 7 | 4 | -5 | -3 | 2 | .
Cn1c(=O)c2c(nc(SCC(=O)Nc3ccccc3)n2C)n(C)c1=O | -4 | 7 | 0 | -2 | -5 | 10 | .
O=C(COC(=O)c1ccc(NC(=O)C2CC=CCC2C(=O)O)cc1)c1ccccc1 (configuration not stated) | 0 | 7 | 31* | 2 | -1 | 8 | 31*
O=C(COC(=O)/C=C/c1cccs1)Nc1cccc(S(=O)(=O)N2CCCC2)c1 | -1 | 11 | 64* | -1 | 5 | 1 | 57*
O=C(COC(=O)C1=Cc2ccccc2OC1)NCc1ccccc1 | 3 | 0 | 31* | -10 | 3 | 2 | 23
O=C(CNC(=O)C12CC3CC(CC(C3)C1)C2)N1CCN(S(=O)(=O)/C=C/c2ccccc2)CC1 | -1 | 7 | 35* | -3 | 3 | 8 | 24
COc1cc(/C=C/C(=O)OCC(=O)Nc2ccc([N+](=O)[O-])cc2)ccc1O | -3 | 5 | 78* | 13 | 6 | 1 | 81*
Nc1ccc2c(S(=O)(=O)O)cccc2c1S(=O)(=O)O | 0 | 9 | -2 | -4 | . | 4 | .
NC(=O)Nc1ccc(C(=O)OCC(=O)Nc2ccc([N+](=O)[O-])cc2C(F)(F)F)cc1 | 1 | -5 | 66* | -14 | -6 | 2 | 66*
CCN(CC)S(=O)(=O)c1cccc(C(=O)OCC(=O)C23CC4CC(CC(C4)C2)C3)c1 | -1 | 0 | 40* | 8 | 5 | 8 | 25
O=C(COC(=O)C1C2CC3OC(=O)C1C3C2)Nc1ccccc1 (configuration not stated) | 4 | 6 | 75* | 1 | 2 | -2 | 66*
CCOc1ccccc1C1NC(=O)c2ccccc2O1 (configuration not stated) | 0 | 12 | 4 | 5 | 2 | 0 | .
CC[C@@]12C(=O)N(c3ccc(OC)cc3)C(=O)N1[C@H](c1ccc(Cl)cc1)[C@@H]1C(=O)N(C3CCCCC3)C(=O)[C@@H]12 | 0 | 6 | -1 | -3 | 2 | -3 | .
CCOC(=O)N1CCN(C(=O)c2ccccc2NC(C)=O)CC1 | 2 | 4 | 3 | 1 | 0 | -2 | .
